We go through 54 molecules from ChEMBL document CHEMBL4513216, “Probing the Open Global Health Chemical Diversity Library for Multistage-Active Starting Points for Next-Generation Antimalarials” (ACS Infect Dis, 2020).

Out of some 69,000 compounds screened, about 8,600 (12%) showed an effect of 50% or more. This is one part of a sample in which strong results are shown more often than they occur.

This assay relates to Plasmodium berghei. The assay is described as follows: Screen against P. berghei liver stage (PbLuc), transformed with Luciferase, at 10uM. Format: functional, HepG2. Conditions: tested at 10 uM.
Regarding `COCc1cc(N(C)Cc2ncnn2C)nc(C(C)(C)C)n1`, the INHIBITION was 50.8%.

As to `Cc1ncc(CN(C)C2CCCN(c3cccnn3)C2)s1` (centres undefined), the INHIBITION is 58.3%.

Consider `Cc1ccc(CN2CC[C@@]3(O)CCN(S(=O)(=O)N(C)C)C[C@H]3C2)cc1C`, for which the INHIBITION stood at -4.95%.

As to `O=C(O)CCn1ccc(=O)c2cc(F)ccc21`, the INHIBITION is given as 38.1%.

Consider `CN(C(=O)Cc1ccc(F)cc1)C1CCN(c2ccccn2)CC1`, for which the INHIBITION is on record as -1.14%.

With `Cc1cncc(C2CCN(Cc3cccn3C)CC2)n1`, the INHIBITION is listed as 41.2%.

For `Cc1nc(CN2CCCC(c3cnccn3)C2)cs1` (centres undefined), the INHIBITION is reported as 17.8%.

`CCC1CN(CC(=O)NCC(C)C)CCO1` (centres undefined): the INHIBITION stood at 30.9%.

Take `O=C([C@H]1CC[C@@H]2[C@@H](CCN2Cc2nccs2)O1)N1CCCCO1`: the INHIBITION was 19.5%.

In the case of `CC(C)n1cnnc1CN1CCC2(CCCN(C3CCCCC3)C2=O)C1` (centres undefined), the INHIBITION came to -64.1%.

As to `CC(C)c1noc(CS(=O)(=O)CC(=O)NCCOc2ccccc2)n1`, the INHIBITION is 61.5%.

Consider `Cc1cc(C2CCCN(CC(=O)Nc3nc4c(s3)CCC4)C2)n[nH]1` (centres undefined), for which the INHIBITION came to 75.8%.

With `Cc1oc(-c2ccsc2)nc1CC(=O)NCCCS(C)(=O)=O`, the INHIBITION came out at 5.05%.

On to `COCCN(CCOC)C(=O)c1cccc(Cn2nc(C)cc2C)c1`, for which the INHIBITION was determined as 11.1%.

As for `C=C(C)CN1CCN(Cc2cnc(-c3ccccc3C)nc2)CC1`, the INHIBITION is on record as 9.93%.

Regarding `CN(Cc1ccco1)C(=O)C1=NN(C)C(=O)CC1`, the INHIBITION amounted to -14.3%.

For the molecule `Cc1c(Cl)c(C(F)(F)F)nn1C(C)C(=O)NN1CCN(C)CC1` (centres undefined), the INHIBITION is recorded as 35.7%.

Regarding `c1cnc(N2CCOCC3(CCCN(CC4CC4)C3)C2)cn1` (centres undefined), the INHIBITION is recorded as 26.8%.

`Cc1ncsc1C(=O)NC1CCN(Cc2ccc(C(N)=O)cc2)CC1`: the INHIBITION is recorded as -12.2%.

With `Cc1cc(C(=O)NCc2cccnc2N2CCCC(O)C2)c(C)o1` (centres undefined), the INHIBITION is listed as 55%.

Consider `CNc1ncc(CN(C)C(=O)c2cccc(-n3cccn3)c2)cn1`, for which the INHIBITION was found to be 25.8%.

Regarding `Cc1cc(C(=O)N2Cc3ccccc3OC3(CCOCC3)C2)nc(N)n1`, the INHIBITION amounted to 52.9%.

On to `NC(=O)[C@@H]1CCCN1C(=O)c1csc(-c2ccc(C(F)(F)F)cc2)n1`, for which the INHIBITION is recorded as 28.4%.

Consider `c1cnnc(N2CCCC2CNCc2nc(-c3cccs3)no2)c1` (centres undefined), for which the INHIBITION was found to be 31.9%.

On to `CC(Cn1cncn1)NC(=O)Nc1ccc(F)cc1OCC1CC1` (centres undefined), for which the INHIBITION worked out at -21.1%.

Consider `CCOc1cc(C(=O)n2cccn2)cc(OCC)c1OCC`, for which the INHIBITION is recorded as -30.6%.

For the molecule `Cc1cc(CN(Cc2ccccc2)CC(O)c2cccs2)on1` (centres undefined), the INHIBITION worked out at 30.3%.

`CC1c2ncc(Cn3cncn3)n2CCN1C(=O)N(C)C` (centres undefined): the INHIBITION is 49%.

For the molecule `Cc1cccc(-c2nc(CNC3CCc4ncnn4C3)no2)c1` (centres undefined), the INHIBITION came out at 23.7%.

Take `COc1ccc(CN2C[C@@H](N(C)Cc3ccco3)[C@H]3OCCC[C@H]32)cc1`: the INHIBITION is on record as 31.8%.

Regarding `COCCc1ncc(CN2C[C@@H](C(=O)O)[C@H](C(C)C)C2)cn1`, the INHIBITION worked out at 50.2%.

Consider `Cc1nc(CN2CCOC(Cn3cccn3)C2)no1` (centres undefined), for which the INHIBITION was 4.71%.

Take `O=C(COc1ccc(C(F)(F)F)cc1)N1CCOCC1c1ncon1` (centres undefined): the INHIBITION is 11.9%.

`Cn1c(C2CC2)nc2c1CCN(CC(=O)Nc1nncs1)C2`: the INHIBITION came to 17%.

On to `Cc1noc(C)c1CN(C)C(=O)Nc1cnn(CC2CCCO2)c1` (centres undefined), for which the INHIBITION is given as 18.4%.

`O=C1NCC2(CCCN(C(=O)c3ccc4c(c3)CCCO4)CC2)O1` (centres undefined): the INHIBITION was 38.3%.

For `COc1ccc(-c2c(C)nn3c(=N)c(C#N)n[nH]c23)cc1`, the INHIBITION was 3.19%.

With `CNc1snc(C)c1C(=O)N1CCCC(n2cccn2)C1` (centres undefined), the INHIBITION was 46.2%.

Take `NC(=O)c1ccc(CNC(=O)Nc2cn[nH]c2)cc1`: the INHIBITION was determined as 72.9%.

For `Cc1nc(NC(=O)c2c3c(nn2C2CCS(=O)(=O)C2)CCC3)sc1C` (centres undefined), the INHIBITION is listed as -14.9%.

For the molecule `COc1ccc(C(=O)NCC(c2cccn2C)N2CCCC2)c(OC)c1` (centres undefined), the INHIBITION is reported as -11.1%.

`CC1CN(C(=O)c2ccn(C)c(=O)c2)c2ccccc2NC1=O` (centres undefined): the INHIBITION is recorded as -24%.

Regarding `Cc1nc(CN2CCC3(CCN(Cc4cnn(C)c4)CC3)C2=O)cs1`, the INHIBITION stood at -22.1%.

Regarding `O=C(CSC1CCc2ccccc2NC1=O)NCc1cccs1` (centres undefined), the INHIBITION was determined as 3.13%.

As for `O=C([C@H]1CCCN1)N1CC2(CCNCC2)c2cc(Cl)ccc21`, the INHIBITION is on record as 58.3%.

As to `O=C(c1ccon1)N1CCCC(n2cncn2)C1` (centres undefined), the INHIBITION was 9.82%.

With `CC(C)[C@H]1CN(Cc2c[nH]nn2)C[C@@H]1NC(=O)C1CCOCC1`, the INHIBITION is 16.3%.

In the case of `Cc1ccn2ncc(C(=O)N3CCCC(n4ccnc4C)C3)c2n1` (centres undefined), the INHIBITION is -31.5%.

Take `O=C1CCC(=O)N1Cc1ccc(C(=O)N2CCCC2c2cccs2)cc1` (centres undefined): the INHIBITION was -21.9%.

In the case of `CN(Cc1ccc2c(c1)OCO2)Cc1nc(-c2ccco2)no1`, the INHIBITION is reported as 15%.

On to `O=C1Nc2ccccc2NC12CCN(Cc1nnc(C3CC3)o1)CC2`, for which the INHIBITION was 56.1%.

Regarding `Nc1ncnc2nc(C3CCCCN3)ccc12` (centres undefined), the INHIBITION is reported as 26.45%.

For `CC(C)c1cc(NC(=O)CN2CCCC2c2noc(C(C)C)n2)on1` (centres undefined), the INHIBITION worked out at 52.3%.

Consider `Cc1cc(C)nc(N2CCC(c3nnc(CN(C)C)n3C3CC3)CC2)n1`, for which the INHIBITION turned out to be -46.8%.
